GRK2 aptamer HTS = compounds blocking aptamer binding on GRK2 – biochemical, human GRK2, bead flow cytometry, HTS, primary screen | inhibition of aptamer binding, % at 10 µM | 0.59% of 330,000 active | FAM-aptamer displacement from GRK2 | Beta-adrenergic receptor kinase 1 (Homo sapiens), P25098;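 active means inhibition of aptamer binding above 40%, roughly 3 SD of noise, on plates passing a quality check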;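 further: median bead fluorescence of bound FAM aptamer so fluorescent compounds give negative values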
TLR9-MyD88 block = inhibitors of TLR9-MyD88 association in cells, primary screen, cell-based, CHO, BLA complementation, fluorescence; CCF4 FRET ratio; 0.21% of 340,000 active; inhibition, % at 4.98 µM;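 active means inhibition above the mean over all tested compounds plus 3 SD, cut at about 21% in these data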;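 further: 0% = DMSO only wells and 100% = clavulanate BLA inhibitor control wells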
TMEM16A act = TMEM16A chloride channel activators or potentiators, primary screen, cell-based, HTS; Anoctamin-1 (Mus musculus), Q8BHY3; HEK293 TMEM16A/YFP-H148Q/I152L, iodide quench fluorescence; active compounds read low; B-score at 10 µM; 0.3% of 340,000 active;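 active means fluorescence-ratio B-score plate-corrected deviation score at least 3 library SD below zero, with starting fluorescence score within 5 deviations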;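 further: channel opened by trigger with iodide after compound preincubation; score built on the fluorescence ratio of max minus min over baseline; more negative score means more quench and so TMEM16A activation or potentiation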
ANO1 block = TMEM16A chloride channel inhibitors, primary screen, cell-based, HTS; Anoctamin-1 (Mus musculus), Q8BHY3; HEK293 TMEM16A/YFP iodide influx fluorescence, ionomycin; normalized B-score (activity score, 25-100; higher = stronger inhibition) at 10 µM; 1.2% of 310,000 active;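 active means ratio plate-corrected score three or more library SD toward inhibition, starting fluorescence score within five deviations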;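 further: score derived from kinetic fluorescence span divided by baseline fluorescence per well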
TLR4 MyD88 comp = inhibitors of TLR4-MyD88 association in cells, primary screen, cell-based, HeLa CL3-4, BLA complementation, FRET ratio; HeLa CL3-4 TLR4/MyD88 BLA complementation; inhibition, % at 8.4 µM; 0.18% of 200,000 active; in the data active means inhibition above about 25%;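 further: 0% = vehicle and 100% = reference inhibitor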
NOD2-RIPK2 inh = NOD2-RIPK2 binding disruptors in cells, primary screen, fluorescence, CHO cells, BLA complementation | inhibition, % at 4.98 µM | Receptor-interacting serine/threonine-protein kinase 2 (Homo sapiens), O43353 | CCF4 ratio | AID 624267, 2012 | 0.38% of 360,000 active; in the data active means inhibition above about 21%;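 further: 0% = vehicle only and 100% = reference blocker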
Target sequence (O43353 whole entry, looked up): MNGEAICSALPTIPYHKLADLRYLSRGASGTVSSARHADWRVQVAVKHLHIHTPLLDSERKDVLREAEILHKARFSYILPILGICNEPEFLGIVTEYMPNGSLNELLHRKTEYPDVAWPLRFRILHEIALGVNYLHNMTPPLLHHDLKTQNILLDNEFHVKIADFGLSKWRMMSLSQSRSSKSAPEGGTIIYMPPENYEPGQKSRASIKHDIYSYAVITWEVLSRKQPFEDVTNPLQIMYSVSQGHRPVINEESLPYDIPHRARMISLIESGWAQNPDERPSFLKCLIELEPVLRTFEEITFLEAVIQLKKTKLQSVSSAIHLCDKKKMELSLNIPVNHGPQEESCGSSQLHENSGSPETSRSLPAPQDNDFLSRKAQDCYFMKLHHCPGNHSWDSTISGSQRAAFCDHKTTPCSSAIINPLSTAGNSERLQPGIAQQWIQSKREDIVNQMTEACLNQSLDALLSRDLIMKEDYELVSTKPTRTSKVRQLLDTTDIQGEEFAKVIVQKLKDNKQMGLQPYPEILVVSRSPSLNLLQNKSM
Starred values were filed as active, the others as inactive. The list is not random: actives were taken first. Their share in the collection is about 2.2%.

How did CCOc1ccccc1C(=O)OCC(=O)Nc1cc(S(=O)(=O)N2CCOCC2)ccc1C do in these assays?
GRK2 aptamer HTS: 1.0; TLR9-MyD88 block: -13.8; TMEM16A act: -42*; NOD2-RIPK2 inh: 2.0

What do the screens show for `CCCCN=c1scc(-c2ccc3c(c2)NC(=O)CO3)n1N=C1CCCC1`?
GRK2 aptamer HTS: 0.0; TLR9-MyD88 block: 0.1; TMEM16A act: inactive; ANO1 block: inactive; TLR4 MyD88 comp: 3.9; NOD2-RIPK2 inh: 4.3

How did O=C1CCCN1C(=O)CSc1nnnn1-c1cccc(F)c1 do in these assays?
GRK2 aptamer HTS: 1.0; TLR9-MyD88 block: -8.3; TMEM16A act: inactive; NOD2-RIPK2 inh: 0.2

Results for CC(=O)c1ccc2c(c1)C1C=CCC1C(C(=O)O)N2 (stereo unspecified) ?
TMEM16A act: inactive; TLR4 MyD88 comp: 7.1; NOD2-RIPK2 inh: -7.3

Results for Cc1ccc(-n2sc3ccccc3c2=O)cc1 ?
GRK2 aptamer HTS: 0.0; TLR9-MyD88 block: 5.3; TMEM16A act: inactive; ANO1 block: inactive; TLR4 MyD88 comp: 8.3; NOD2-RIPK2 inh: 15.2

What do the screens show for `CC(C)NC(=S)NNc1ncnc2sc3c(c12)CC(C)(C)OC3`?
GRK2 aptamer HTS: 1.0; TMEM16A act: inactive; ANO1 block: inactive; NOD2-RIPK2 inh: 1.7

How did COc1ccc(OC)c(CNC(=O)CCC(=O)N2Cc3cccc(OC)c3Oc3ncccc32)c1 do in these assays?
GRK2 aptamer HTS: 3.0; TLR9-MyD88 block: 8.6; TMEM16A act: inactive; ANO1 block: inactive; NOD2-RIPK2 inh: -12.2

What do the screens show for `C/C(=N\NC(=O)C1CC1c1ccccc1)c1cccc([N+](=O)[O-])c1` (stereo unspecified)?
GRK2 aptamer HTS: 3.0; TLR9-MyD88 block: 5.3; TMEM16A act: inactive; ANO1 block: 25*; TLR4 MyD88 comp: -20.2; NOD2-RIPK2 inh: -6.3

What do the screens show for `C[C@H]1[C@H](C)CC[C@]2(C(=O)O)CC[C@]3(C)C(=CC[C@@H]4[C@@]5(C)C[C@@H](O)[C@H](O)C(C)(C)[C@@H]5CC[C@]43C)[C@H]12`?
GRK2 aptamer HTS: 0.0; TLR9-MyD88 block: -9.8; TMEM16A act: -9.75*; ANO1 block: inactive; TLR4 MyD88 comp: -2.0; NOD2-RIPK2 inh: 6.7

What do the screens show for `CCc1nc(NCCCn2ccnc2)c2oc3ccccc3c2n1`?
GRK2 aptamer HTS: 0.0; TLR9-MyD88 block: -7.2; TMEM16A act: -26.1*; ANO1 block: inactive; TLR4 MyD88 comp: 9.4; NOD2-RIPK2 inh: -2.6

What do the screens show for `CC1(C(=O)NS(=O)(=O)c2ccccc2)CCN1C(=O)c1ccc(C2CCCCC2)cc1` (stereo unspecified)?
NOD2-RIPK2 inh: -10.2

What do the screens show for `Cc1sc2ncnc(N3CCC(C(=O)NNC(=O)COc4cccc(C(F)(F)F)c4)CC3)c2c1C`?
GRK2 aptamer HTS: 1.0; TLR9-MyD88 block: 7.4; TMEM16A act: inactive; ANO1 block: 100*; NOD2-RIPK2 inh: 3.2

How did COc1cc(SC)ccc1C(=O)N1CCN(S(=O)(=O)/C=C/c2ccccc2)CC1 do in these assays?
GRK2 aptamer HTS: 0.0; TLR9-MyD88 block: -3.0; TMEM16A act: inactive; NOD2-RIPK2 inh: 15.8

How did Cc1ccc(C2=CC(c3ccccc3)n3ncnc3N2)c(C)c1 (stereo unspecified) do in these assays?
GRK2 aptamer HTS: 1.0; TLR9-MyD88 block: -7.2; TMEM16A act: inactive; ANO1 block: inactive; NOD2-RIPK2 inh: -8.9

What do the screens show for `O=C(Nc1ccc(Cl)c(C(F)(F)F)c1)NC1CC2CCCC(C1)N2Cc1ccccc1` (stereo unspecified)?
GRK2 aptamer HTS: 0.0; ANO1 block: 100*; TLR4 MyD88 comp: -8.2

How did CCC(=O)N(C1=C(NC)C(=O)c2ccccc2C1=O)C(C)C do in these assays?
GRK2 aptamer HTS: 0.0; TLR9-MyD88 block: -12.8; TMEM16A act: inactive; ANO1 block: inactive; TLR4 MyD88 comp: -0.9; NOD2-RIPK2 inh: 7.0

Results for COc1ccc2c(c1)[nH]c1c(N3CCN(Cc4ccc5c(c4)OCO5)CC3)ncnc12 ?
GRK2 aptamer HTS: 0.0; TLR9-MyD88 block: -5.1; TMEM16A act: inactive; ANO1 block: 100*; TLR4 MyD88 comp: -0.8; NOD2-RIPK2 inh: 5.4

What do the screens show for `NC(=O)c1ccc[n+](Cc2ccccc2)c1`?
GRK2 aptamer HTS: 80.0*; TLR9-MyD88 block: -0.6; TMEM16A act: inactive; ANO1 block: inactive; TLR4 MyD88 comp: -3.6; NOD2-RIPK2 inh: -1.3

Results for Cc1cccc(C(=O)NC2CCN(CC(=O)NCc3ccccc3F)CC2)c1 ?
GRK2 aptamer HTS: 0.0; TLR9-MyD88 block: -10.3; TMEM16A act: inactive; ANO1 block: inactive; NOD2-RIPK2 inh: -6.5

Results for COc1ccc(C2=NS(=O)(=O)N(C)C(C(=O)Nc3ccc(C(C)=O)cc3)=C2)cc1OC ?
GRK2 aptamer HTS: 3.0; TLR9-MyD88 block: -11.3; TMEM16A act: inactive; ANO1 block: 25*; NOD2-RIPK2 inh: -7.5

Results for CC(C)(C)C1CCC2(CC1)C(C#N)=C(SCC(=O)Nc1ccccc1)NC(=O)C2C#N (stereo unspecified) ?
GRK2 aptamer HTS: 1.0; TLR9-MyD88 block: -1.1; TMEM16A act: inactive; ANO1 block: 100*; TLR4 MyD88 comp: -12.3; NOD2-RIPK2 inh: -4.7

How did FC(F)(F)c1cccc(N2CCN(C(=S)NCC3CCCO3)CC2)c1 (stereo unspecified) do in these assays?
GRK2 aptamer HTS: 2.0; TLR9-MyD88 block: -0.9; TMEM16A act: inactive; ANO1 block: 25*; TLR4 MyD88 comp: -9.5; NOD2-RIPK2 inh: 2.5

How did Cc1ccc(NC(=S)Nc2ccc(Cl)c(Cl)c2)c(OC(F)F)c1 do in these assays?
GRK2 aptamer HTS: 6.0; TLR9-MyD88 block: -2.5; TMEM16A act: inactive; ANO1 block: 100*; TLR4 MyD88 comp: -0.1; NOD2-RIPK2 inh: -2.3

What do the screens show for `Cc1ccc(C2CC(=O)C=C(O)C2)cc1` (stereo unspecified)?
GRK2 aptamer HTS: 2.0; TLR9-MyD88 block: 2.2; TMEM16A act: inactive; ANO1 block: 100*; TLR4 MyD88 comp: -5.4; NOD2-RIPK2 inh: -3.8

Results for CCOC(=O)c1sc(N(Cc2ccccc2)C(=O)CCl)nc1C ?
GRK2 aptamer HTS: 2.0; TLR9-MyD88 block: 11.0; TMEM16A act: inactive; ANO1 block: inactive; NOD2-RIPK2 inh: -6.2

What do the screens show for `COc1ccc(C2/C(=C(/O)c3ccccc3)C(=O)C(=O)N2C)cc1OC` (stereo unspecified)?
GRK2 aptamer HTS: 4.0; TLR9-MyD88 block: -3.3; TMEM16A act: inactive; ANO1 block: inactive; NOD2-RIPK2 inh: 1.9

What do the screens show for `CCOP(=O)(OCC)C(Cc1ccc(OC)c(OC)c1)N=C(c1ccccc1)c1ccccc1` (stereo unspecified)?
NOD2-RIPK2 inh: -1.6

Screening data (PubChem BioAssay)
